Compound activity (PubChem)
DT40 TDP1 no CPT = qHTS for Inhibitors of human tyrosyl-DNA phosphodiesterase 1 (TDP1): qHTS in cells in absence of CPT; hit rate 15% among 420,000; AID 686978, 2013; Potency, µM (top dose mostly 46.2 µM), for inactives: top-dose activity change, negative = growth inhibition, usual class: inhibitors; DT40 Tdp1-/- hTDP1 cells, no CPT, ATP luminescence, 48 h; also: potency is read from the fitted curve at half-maximal effect; nearly all actives have a fitted effect of over 55% in size
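Chicken DT40 Tdp1-/- cells complemented with human TDP1, screened without camptothecin (DMSO vehicle only), 400 cells/well. Compounds pin-transferred, cells incubated at 37 °C for at least 48 hr. Growth read as ATP-dependent luminescence (CellTiter-Glo, 30 min at RT).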
HT1080NT lethal = qHTS for induction of synthetic lethality in tumor cells producing 2HG: qHTS for the HT-1080-NT fibrosarcoma cell line; HT-1080-NT fibrosarcoma viability, CellTiter-Glo ATP luminescence, 48 h; Potency, µM (titrated, usually from 46.1 µM), for inactives: top-dose activity, negative = less viability, usual class: cytotoxic; hit rate 1.6% among 360,000;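 also: NT is the 2HG producing partner of a matched IDH1 knockdown line; potency is read from the fitted curve at half-maximal effect; 0% = DMSO-treated cells and -100% = media-only wells without cells; nearly all actives have a fitted effect of over 55% in size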
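Viability by CellTiter-Glo luminescence after 48 h compound exposure at 37C of HT-1080-NT cells (750/well, RPMI, 5% FBS). % activity scaled between DMSO wells and medium-only wells, then curve-fitted and categorized by curve class.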
uPA generation = qHTS for Inhibitors of Cell Surface uPA Generation; cell surface uPA generation assay, qHTS; Potency, µM (titrated, usually from 38.3 µM), for inactives: at the highest dose activity change, negative = inhibition, usual class: inhibitors; hit rate 0.31% among 330,000; AID 540303, 2011; active = well fitted inhibition curve with a large enough effect; inconclusive = small, poorly fitted or top-dose-only effect; inactive = no such curve, though single readings can be large or run the other way; tested in mouse RAW 264.7 cells; also: potency is read from the fitted curve at half-maximal effect; nearly all actives have a fitted effect of over 55% in size
IL-1B inflam inh = qHTS for Inhibitors of Inflammasome Signaling: IL-1-beta AlphaLISA Primary Screen; THP-1 LPS/ATP IL-1B secretion, AlphaLISA, 16 h; hits give low values; AID 743279, 2014; hit rate 4.7% among 360,000; activity change, % at 57.5 µM; in the data active = activity change below about -50%; inconclusive = mostly about -30% to -49%
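THP-1 cells pretreated 1 hr with compounds (up to 57.5 uM final), then stimulated with LPS (250 ng/mL final) plus ATP (1.25 mM final); secreted IL-1B measured by AlphaLISA after 16 hr, decreased signal indicating inhibition.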
HT1080 IDH1KD tx = qHTS for induction of synthetic lethality in tumor cells producing 2HG: qHTS for the HT-1080-IDH1KD cell line; HT-1080 IDH1 knockdown viability, ATP luminescence, 48 h; hit rate 2% among 360,000; AID 686971, 2013; Potency, µM (titrated, usually from 46.1 µM), for inactives: at the highest dose activity, negative = toxicity, most hits filed as cytotoxic;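 also: potency is read from the fitted curve at half-maximal effect; 0% = DMSO wells and -100% = cell-free medium wells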
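% activity derives from luminescence (CellTiter-Glo), normalised to DMSO and no-cell wells. HT-1080-IDH1KD cells, 750/well, had 48 h compound exposure at 37 °C.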
TDP1 cell CPT = qHTS for Inhibitors of human tyrosyl-DNA phosphodiesterase 1 (TDP1): qHTS in cells in presence of CPT; AID 686979, 2013; chicken DT40 Tdp1-/-;hTDP1 cells + 20 nM CPT, ATP luminescence, 48 h; hit rate 12% among 420,000; Potency, µM (highest dose often 46.2 µM), for inactives: at the highest dose activity change, negative = growth inhibition, hits mostly inhibitors; also: potency is read from the fitted curve at half-maximal effect; nearly all actives have a fitted effect of over 55% in size
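Chicken DT40 Tdp1-/- cells complemented with human TDP1, 400 cells/well, exposed to compounds plus 20 nM camptothecin for at least 48 h at 37 C; viability read as ATP content by CellTiter-Glo luminescence.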
The depositor's hits bear a star; ? = inconclusive; · = not tested or not shown. This is a sample that favours compounds with a hit; in the whole collection about 19% have one here. Unless noted, calls follow the shape of the dose curve; as a rule, active = well fitted curve in the direction sought with a large enough effect; inconclusive = small, poorly fitted or top-dose-only effect, or another doubt; inactive = no such curve, though single readings can be large; an effect the other way counts as inactive or inconclusive. Unless noted, % is scaled to controls: 0 for no effect and ±100 for the full control effect.

SMILES | DT40 TDP1 no CPT | HT1080NT lethal | uPA generation | IL-1B inflam inh | HT1080 IDH1KD tx | TDP1 cell CPT
O=C(c1cc(-c2ccncc2)nc2ccc(Cl)cc12)N1CCN(Cc2ccc3c(c2)OCO3)CC1 | 23µM* | -6% | 4% | -83* | -11% | 16µM*
CCc1ccc(NC(=O)C(CC)n2nnc(C(=O)OC)c2C(=O)OC)cc1 (stereo not drawn) | -17% | · | · | · | · | -1%
Cc1ccc(NC(=O)Cn2c(=O)cc(-c3ccccc3)c3c(C)nn(C)c32)c(Cl)c1 | -15% | · | · | · | · | -27%
Cc1cc2nc(C3CCCCC3)c(Cc3ccccc3C(F)(F)F)n2c(C)c1Br | ? | 3% | · | 54 | -1% | ?
CCn1c(SCc2nc(-c3ccccc3)no2)nnc1-c1cccs1 | -26% | -5% | -4% | 13 | 0% | ?
CCOC(=O)Cn1c(C)nc2ccccc21 | -6% | 10% | 6% | 17 | 15% | -1%
COC(=O)c1cccc(NC(=O)/C=C/c2cccc([N+](=O)[O-])c2)c1 | 13µM* | -25% | · | -19 | ? | ?
COc1ccc(/C=C\c2onc(C)c2S(=O)(=O)N2CCC(C(=O)Nc3ccc(C)c(F)c3)CC2)cc1 | 6.5µM* | · | · | · | · | 5.2µM*
Cc1ccn2c(Nc3ccccc3C)c(-c3ccccn3)nc2c1 | 2.9µM* | 15µM* | -18% | 0 | 9.2µM* | 16µM*
COc1ccc(C(=O)c2[nH]c(N)c(C(=O)NCCc3c[nH]c4ccccc34)c2-c2ccc(C(F)(F)F)cc2)cc1 | 21µM* | 0% | · | 0 | 8% | 16µM*
CCc1noc(C)c1C(=O)Nc1ccc(C)c(S(=O)(=O)N2CCCCCC2)c1 | ? | -4% | 3% | 6 | -16% | 16µM*
CC1=C(C(=O)N(C)C)CC(CC(=O)NCCCCc2ccccc2)C(=O)N1Cc1ccc(F)cc1 (stereo not drawn) | ? | -4% | · | 22 | -5% | -34%
CCN(CC)C(=O)CSc1nc(Cc2ccccc2)nc2ccccc12 | ? | -2% | ? | -22 | -9% | ?
COCC(C)N1C(=O)Cc2c1nc(N)c1c(N)nc(N3CCN(c4ccccc4F)CC3)c(C#N)c21 (stereo not drawn) | 26µM* | 4% | 2% | ? | -19% | ?
CCCCCCN(C(=O)CCCCCN1C(=O)NC(c2ccc([N+](=O)[O-])cc2)C(C(=O)OCc2ccccc2)=C1C)C(C(=O)NCCCC)C1CCCCC1 (stereo not drawn) | 5.8µM* | 2% | 12% | 15 | 0% | ?
Cc1c(N2C(=O)CSC2=S)c(=O)n(-c2ccccc2)n1C | ? | -13% | 5% | -77* | -5% | ?
C[C@H](CO)N1C[C@H](C)[C@@H](CN(C)C(=O)NC2CCCCC2)Oc2ccc(NS(C)(=O)=O)cc2C1=O | 3% | -15% | 10% | -3 | 2% | 20%
CC(=O)Nc1ccc(S(=O)(=O)N(Cc2ccccc2)Cc2ccccc2)cc1 | 16µM* | · | · | · | · | ?
COC(=O)[C@@]12C[C@@H](CC(=O)NCc3ccc(OC)c(OC)c3)C(=O)N(Cc3ccc4c(c3)OCO4)C1=CCC(C)(C)C2 | 26µM* | -6% | · | -28 | -16% | 15µM*
CCOC(=O)c1c(C)[nH]c(C(=O)OCC(=O)c2ccc3c(c2)NC(=O)CO3)c1C | -22% | -2% | 14% | -3 | 1% | -23%
CCC(=O)c1ccc(N2CCCCC2)c(F)c1 | 16% | 9% | 13% | -12 | 1% | -2%
Cc1nn(Cc2ccccc2)c(Cl)c1/C=C/C(=O)OCC(=O)N1CCCC1=O | 17% | 15% | -2% | 13 | 9% | 13%
CN(C)S(=O)(=O)c1cccc(NC(=O)c2cccc(NS(=O)(=O)c3ccccc3)c2)c1 | ? | ? | 9% | -60* | ? | 21µM*
Cc1ccc(C)c(Cc2c(C)nc3c(C(=O)N4CCOCC4)cnn3c2C)c1 | 22µM* | 9% | · | 31 | -5% | 16µM*
O=S(=O)(N/N=C\c1ccc2c(c1)OCO2)c1ccc(F)cc1 | -9% | -6% | 0% | 7 | 2% | -13%
SMILES | DT40 TDP1 no CPT | HT1080NT lethal | uPA generation | IL-1B inflam inh | HT1080 IDH1KD tx | TDP1 cell CPT
CCc1cc2c(=O)c(-c3ccc4c(c3)OCCO4)c(C)oc2cc1OS(C)(=O)=O | 26µM* | -28% | -9% | -27 | ? | ?
COc1cccc(NC(=O)CN2C(=O)C(c3ccc(C)cc3)=NC23CCCCCC3)c1 | ? | 3% | 0% | 5 | 4% | ?
CC(C)n1cc(CN2CCC(C(=O)Nc3cccc(-c4cscn4)c3)CC2)cn1 | -2% | -2% | -5% | -8 | -18% | -15%
O=C(c1ccccc1F)N1CCN(c2ccc([N+](=O)[O-])c(NCC3CCCO3)c2)CC1 (stereo not drawn) | 18µM* | -3% | -3% | -17 | -1% | ?
CN(C)Cc1c(C(=O)N/N=C/c2ccc(OCc3c(F)cccc3Cl)cc2)nnn1-c1nonc1N | 13µM* | -11% | -1% | -2 | 1% | ?
CCSc1ncc(/C=N/Nc2ccc([N+](=O)[O-])cc2)n1C | -28% | 13µM* | 4% | -11 | 13µM* | ?
COc1ccc(NC(=O)CSC2=Nc3ccccc3C3=NC(CCC(=O)NC4CCCCC4)C(=O)N23)cc1 (stereo not drawn) | -26% | · | · | · | · | ?
Fc1ccc(-c2[nH]ncc2CN(CC2CCC2)CC2CCCO2)c(F)c1 (stereo not drawn) | ? | -13% | 0% | -17 | 2% | ?
CCN(CC)C(=O)CSc1nc2ccccc2c(=O)n1CCC(=O)N1CCN(c2ccccc2)CC1 | ? | 14% | -1% | 7 | 19% | 16µM*
COc1ccc(/C=C/C(=O)OCC(=O)N(C)c2c(N)n(Cc3ccccc3)c(=O)[nH]c2=O)cc1OC | 2% | 8% | 0% | -1 | 12% | ?
Cc1ccccc1-c1cnc(C(O)c2ccc(-c3ccccc3)cc2)[nH]1 (stereo not drawn) | ? | ? | · | 10 | ? | ?
